TTR transcr act: TTR transcription activators in neuroblastoma reporter cells, primary screen, cell-based, luminescence, SH-SY5Y, TTR promoter Gaussia luciferase; hit rate 1.3% among 92,000; 100% = recombinant luciferase protein wells; activation, % at 16.7 µM;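 active = activation above the mean of all tested compounds plus 3 SD, cut at about 9.5% in these data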;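 note: cells exposed to compounds for one day before reading; 0% = median of all test compound wells on the plate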
Numbers without * were called inactive. Shown is part of a subset that was picked to be rich in hits.

SMILES	TTR transcr act
O=C(NCCc1ccccc1)OCc1cn(Cc2cccc(F)c2F)nn1	1
CCn1cc(CNC(=O)CC2C(=O)NCCN2CC(c2ccccc2)c2ccccc2)cn1 (stereo not drawn)	2
CCn1cnc2cc(NCc3cccc(OC)c3O)ccc21	1
CCN(CC)S(=O)(=O)c1ccc2c(c1)nc(SC(C)C(=O)NCC1CCCO1)n2CC (stereo not drawn)	2
CCCCOCCCNC(=O)C[C@H]1C[C@@]2(C(=O)OC)C(=C[C@H](C(C)C)O[C@@H]2C2CC2)N(CCc2ccc(OC)c(OC)c2)C1=O	0
COc1cc(NC(=O)c2ccc3c(c2)OCO3)ccc1NC(=O)C(C)C	21*
CC(C)[C@H](NC(=O)N1c2ccccc2NC(=O)[C@@H]1C(C)C)C(=O)N[C@@H](C(=O)O)c1ccccc1	27*
COC(=O)[C@H](CCSC)NC(=O)Nc1ccc(C(C)C)cc1	-1
COc1ccccc1C(=O)NC1CCCCN(Cc2ccc(Cl)cc2)C1=O (stereo not drawn)	0
CCCSc1nnc(NC(=O)c2ccco2)s1	2
CC(C)CN1C(=O)C[C@]2(C(=O)N(C)c3ccc(NS(=O)(=O)c4ccc(F)cc4)cc32)C1c1ccccc1 (stereo partly drawn)	1
COc1cc(SC)ccc1C(=O)NCc1ccc(C)cc1	-2
O=C(Nc1ccc2c(c1)OCO2)c1cccc(F)c1	4
CC(=O)NCCNC(=O)C1Cc2c(-c3ccc(Cl)cc3)ccnc2O1 (stereo not drawn)	10*
Cc1csc(NC(=O)CCNS(=O)(=O)c2ccc3c(c2)c(=O)n(C)c(=O)n3C)n1	4
O=C(NCc1cccs1)O[C@H]1CC[C@@]23CCCN2C(=O)CCC[C@H]3C1	0
O=C(Nc1nc2ncccn2c1-c1ccc(C(F)(F)F)cc1)c1ccccc1	1
C[C@@H]1CCCCCCCCC(=O)OCCN(C(=O)OC(C)(C)C)[C@H](C)CCCCCCCCC(=O)OCCN(C(=O)OC(C)(C)C)[C@H](C)CCCCCCCCC(=O)OCCN(C(=O)OC(C)(C)C)[C@H](C)CCCCCCCCC(=O)OCCN1C(=O)OC(C)(C)C	19*
C=CCN1C(=O)[C@@H](CC(=O)NCc2ccc(C)o2)[C@]2(C(=O)OC)CCCCC=C12	-1
Cc1ccc(NC(=O)CCc2c(C)nn(-c3ccc(N4CCOCC4)nn3)c2C)cc1	1
CCCC1CCC2(CCCN2CCOC(=S)NCc2cccc(C)c2)CC1 (stereo not drawn)	5
CN(C(=O)[C@@H]1CC=C[C@@H]2CCN(C3CCCCC3)C(=O)[C@@H]21)c1ccccc1	2
COc1ccc(S(=O)(=O)N2CCOC2CNC(=O)C(=O)NCc2ccccc2OC)cc1 (stereo not drawn)	-1
CCOC(=O)N1CCN(c2cc(N(C)CCO)c([N+](=O)[O-])c3nonc23)CC1	-1
Cc1cc(C)c2c(=O)[nH]c(SCc3ccccc3C)nc2n1	-1
SMILES	TTR transcr act
COc1ccc(CC(=O)Nc2cccc(-c3csc(C)n3)c2)cc1	-1
CCCCCCCCN1C(=O)[C@@H](CC(=O)NCCCOCCCC)C[C@@]2(C(=O)OC)C1=C[C@H](C(C)C)O[C@@H]2C1CC1	0
CCN1C(=NCCCOC(C)C)N[C@@H](c2ccccc2)[C@H](C(=O)OC)[C@H]1C	12*
COc1ccccc1CNC(=O)C[C@@H]1C[C@H]2c3cc(NC(=O)c4ccc5c(c4)OCO5)ccc3O[C@H]2[C@@H](CO)O1	-1
COC(=O)c1cc(OC)c(OC)cc1NC(=S)Nc1cccc(Cl)c1	17*
CCn1c(C(O)c2cccc(OC)c2OC)nc2ccccc21 (stereo not drawn)	6
COc1ccc(NC(=O)C(NC(=O)CNC(C)=O)c2ccc(C)cc2)cc1 (stereo not drawn)	29*
COc1ccc2cc3c(N)nn(C(=O)c4ccc(Cl)c([N+](=O)[O-])c4)c3nc2c1	-1
Nc1ccc(Br)cc1C(=O)O	2
CN(C(=O)COC(=O)c1c[nH]c(=O)[nH]c1=O)C1CCCCC1	23*
Cc1ccc(CC(=O)NCc2ccc(F)cc2)cc1	0
C=CS(=O)(=O)N(C(=C)C(=O)OC)S(C)(=O)=O	-1
O=C(c1ccccc1)N1CCN(Cc2cccc(Oc3ccccc3)c2)CC1	-2
Cc1ccc2c(c1)nnn2C1CCN(CC(=O)N(c2ccccc2)c2ccccc2)CC1	-2
COc1ccc(NC(=O)CNC(=O)Cc2ccccc2)cc1	-2
COC(=O)[C@]12C[C@H](CC(=O)N3CCSCC3)C(=O)N(CCc3ccc(OC)c(OC)c3)C1=C[C@H](COCc1ccccc1)O[C@@H]2C	-1
O=C(OCc1cn(Cc2ccccc2F)nn1)N1CCCC1	0
CN(C)S(=O)(=O)c1cccc(NC(=O)COC(=O)c2c[nH]c(=O)[nH]c2=O)c1	0

Screening data: PubChem BioAssay, The Scripps Research Institute Molecular Screening Center
